# Data from the supplement of paper PMC8728848.
# The sample as a whole holds a higher share of the strongest signals than the screen did.
# B1: PA-IL (Pseudomonas aeruginosa) (protein)
# chain: AWKGEVLANNEAGQVTSIIYNPGDVITIVAAGWASYGPTQKWGPQGDREHPDQGLICHDAFCGALVMKIGNSGTIPVNTGLFRWVAPNNVQGAITLIYNDVPGTYGNNSGSFSVNIGKDQS
# How the values were obtained:
# Experiment in all cases: glycan array binding signal (z-score within array); higher = stronger binding
# Conditions in all cases: glycan notation: IUPAC condensed, linker removed
# [1] = biological target: Fuc(a1-2)Gal(b1-3)GlcNAc
# In short: (§1)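 Glycan array data came from 3228 arrays in the Consortium for Functional Glycomics database, and only arrays with an available protein sequence were kept. Glycan names were put into IUPAC-condensed notation, and columns mapping to the same glycan were averaged. The binding signal is a within-array Z-score, averaged across arrays of one protein sequence run at different concentrations or buffers and across linkers. A negative Z-score can be read as non-binding.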
# [2] = biological target: Fuc(a1-2)[Gal(a1-4)]Gal(b1-4)GlcNAc
# In short: as §1
# [3] = biological target: Fuc(a1-2)[GalNAc(a1-3)]Gal(b1-4)Glc
# In short: as §1
# [4] = biological target: Fuc(a1-2)[GalNAc(a1-3)]Gal(b1-4)GlcNAc
# In short: as §1
# [5] = biological target: Fuc(a1-2)[GalNAc(b1-3)]Gal
# In short: as §1
# [6] = biological target: Gal(a1-2)Gal
# In short: as §1
# [7] = biological target: Gal(a1-3)Gal(b1-4)Glc
# In short: as §1
# [8] = biological target: Gal(a1-3)Gal(b1-4)[Fuc(a1-3)]GlcNAc
# In short: as §1
# [9] = biological target: Gal(a1-3)[Gal(a1-4)]Gal(b1-4)GlcNAc
# In short: as §1
# [10] = biological target: Gal(a1-4)GlcNAc
# In short: as §1
# [11] = biological target: Gal(a1-6)Glc
# In short: as §1
# [12] = biological target: Gal(b1-3)Gal
# In short: as §1
# [13] = biological target: Gal(b1-4)GlcNAc(b1-6)Gal(b1-4)GlcNAc(b1-6)GalNAc
# In short: as §1
# [14] = biological target: Glc(a1-4)Glc
# In short: as §1
# [15] = biological target: GlcA(b1-3)Gal
# In short: as §1
# [16] = biological target: GlcNAc(a1-3)Gal(b1-4)GlcNAc
# In short: as §1
# [17] = biological target: Man(a1-2)Man(a1-2)Man(a1-6)[Man(a1-3)]Man
# In short: as §1
# [18] = biological target: Man(a1-2)Man(a1-3)Man
# In short: as §1
# [19] = biological target: Man(a1-2)Man(a1-3)[Man(a1-2)Man(a1-6)]Man(a1-6)[Man(a1-2)Man(a1-2)Man(a1-3)]Man(b1-4)GlcNAc(b1-4)GlcNAc
# In short: as §1
# [20] = biological target: Man(a1-2)Man(a1-6)[Man(a1-3)]Man(a1-6)[Man(a1-2)Man(a1-2)Man(a1-3)]Man(b1-4)GlcNAc(b1-4)GlcNAc
# In short: as §1
# [21] = biological target: Neu5Ac(a2-3)Gal(b1-3)[Neu5Ac(a2-6)]GalNAc
# In short: as §1
# [22] = biological target: Neu5Gc(a2-3)Gal(b1-4)Glc
# In short: as §1
binder,measurement,setting,value
B1,glycan array binding signal (z-score),[1],-0.365
same,glycan array binding signal (z-score),[2],3.69
same,glycan array binding signal (z-score),[3],0.183
same,glycan array binding signal (z-score),[4],0.174
same,glycan array binding signal (z-score),[5],-0.363
same,glycan array binding signal (z-score),[6],4.77
same,glycan array binding signal (z-score),[7],3.73
same,glycan array binding signal (z-score),[8],4.11
same,glycan array binding signal (z-score),[9],3.92
same,glycan array binding signal (z-score),[10],3.15
same,glycan array binding signal (z-score),[11],1.53
same,glycan array binding signal (z-score),[12],-0.271
same,glycan array binding signal (z-score),[13],0.234
same,glycan array binding signal (z-score),[14],-0.365
same,glycan array binding signal (z-score),[15],-0.365
same,glycan array binding signal (z-score),[16],-0.365
same,glycan array binding signal (z-score),[17],-0.365
same,glycan array binding signal (z-score),[18],-0.365
same,glycan array binding signal (z-score),[19],-0.357
same,glycan array binding signal (z-score),[20],-0.364
same,glycan array binding signal (z-score),[21],-0.365
same,glycan array binding signal (z-score),[22],-0.364
